# The source made the active and inactive calls. Unless noted, no rule for the calls is given here.
# Experiments:
# [1] = resazurin metabolic signal in HepG2 cells – cell-based, resazurin fluorescence, 24 h, PK04 Diversity Set, profiling panel (AID 1172); conditions: HepG2 viability, higher = more signal; also: test concentration not given here
# [2] = budding yeast growth changes without added modifier – OD600, strain BY4716, 24 h, basal condition, primary screen (AID 1173); conditions: S. cerevisiae BY4716 growth, OD600, 24 h; higher = more signal, called active from +8 up or from −8 down
# [3] = viability profiling in MM1S myeloma cells – cell-based, resazurin fluorescence, basal, 24 h, PK04 Diversity Set, profiling panel (AID 1174); conditions: higher = more signal, called active from +8 up or from −8 down;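 also: MM1S multiple myeloma cell line; test concentration not given here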
# [4] = target: Dihydroorotate dehydrogenase (quinone), mitochondrial (Plasmodium falciparum (isolate 3D7)) (UniProt Q08210); assay: inhibition of P. falciparum DHODH – biochemical, C-terminal His tag, absorbance 600 nm, primary screen (AID 1175); conditions: PfDHODH enzyme, DCIP absorbance 600 nm; higher = more signal, called active from +8 up or from −8 down;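 also: recombinant parasite enzyme with a five histidine tag at its C terminus; test concentration not given here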
# [5] = inhibition of PAO1 biofilm formation – strain PAO1, LB-PBS medium, absorbance 600 nm, primary screen (AID 1176); also: test concentration not given here; conditions: P. aeruginosa PAO1 growth/biofilm, A600, 12 h; higher = more signal
# [6] = growth modulation of vineyard yeast isolate – strain RM11-1a, OD600, basal, 24 h, primary screen (AID 1177);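 also: cultures grown under basal conditions with no added stressor; test concentration not given here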; conditions: S. cerevisiae RM11-1a growth, OD600, 24 h; higher = more signal, called active from +8 up or from −8 down
# [7] = growth of efflux-deficient E. coli DRC39 – strain DRC39, OD650, 24 h, E. coli filamentation inducers, primary screen (AID 1178);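 also: growth measured as culture turbidity by optical density at 650 nm; test concentration not given here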; conditions: E. coli DRC39 acrAB, higher = more signal, called active from +8 up or from −8 down
# [8] = growth of efflux-deficient E. coli DRC39 – strain DRC39, OD650, 48 h, E. coli filamentation inducers, primary screen (AID 1179);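 also: screen aims at cell division blockers that make cells filament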; conditions: E. coli DRC39 delta-acrAB growth, higher = more signal, called active from +8 up or from −8 down
# [9] = viability profiling in RPMI8226 myeloma cells – cell-based, resazurin fluorescence, basal, 24 h, PK04 Diversity Set, profiling panel (AID 1180); conditions: higher = more signal;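 also: RPMI8826 multiple myeloma cell line at 5000 cells per well; test concentration not given here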
# [10] = target: E3 ubiquitin-protein ligase XIAP (Homo sapiens) (UniProt P98170); assay: small molecules binding XIAP protein – biophysical, small-molecule microarray, fluorescence 635 nm, primary screen (AID 1181); conditions: higher = more signal;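 also: score merges 667 nm emission and signal to noise over triplicate slides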
# Sequence of E3 ubiquitin-protein ligase XIAP (Homo sapiens) (P98170 whole entry, looked up): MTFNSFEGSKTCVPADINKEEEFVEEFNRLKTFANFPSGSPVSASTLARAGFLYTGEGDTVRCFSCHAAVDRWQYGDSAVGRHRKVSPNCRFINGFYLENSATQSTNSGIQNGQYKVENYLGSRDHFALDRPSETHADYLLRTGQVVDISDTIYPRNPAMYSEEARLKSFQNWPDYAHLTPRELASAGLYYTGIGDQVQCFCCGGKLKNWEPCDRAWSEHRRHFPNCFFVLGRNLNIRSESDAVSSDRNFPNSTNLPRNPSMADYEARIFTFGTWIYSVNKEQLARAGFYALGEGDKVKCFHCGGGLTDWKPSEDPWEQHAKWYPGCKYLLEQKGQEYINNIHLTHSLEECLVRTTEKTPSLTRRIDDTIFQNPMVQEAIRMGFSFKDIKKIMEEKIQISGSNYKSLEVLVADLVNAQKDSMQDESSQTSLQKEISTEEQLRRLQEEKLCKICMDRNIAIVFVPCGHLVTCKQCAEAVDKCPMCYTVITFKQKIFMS
# Sequence of Dihydroorotate dehydrogenase (quinone), mitochondrial (Plasmodium falciparum (isolate 3D7)) (Q08210 whole entry, looked up): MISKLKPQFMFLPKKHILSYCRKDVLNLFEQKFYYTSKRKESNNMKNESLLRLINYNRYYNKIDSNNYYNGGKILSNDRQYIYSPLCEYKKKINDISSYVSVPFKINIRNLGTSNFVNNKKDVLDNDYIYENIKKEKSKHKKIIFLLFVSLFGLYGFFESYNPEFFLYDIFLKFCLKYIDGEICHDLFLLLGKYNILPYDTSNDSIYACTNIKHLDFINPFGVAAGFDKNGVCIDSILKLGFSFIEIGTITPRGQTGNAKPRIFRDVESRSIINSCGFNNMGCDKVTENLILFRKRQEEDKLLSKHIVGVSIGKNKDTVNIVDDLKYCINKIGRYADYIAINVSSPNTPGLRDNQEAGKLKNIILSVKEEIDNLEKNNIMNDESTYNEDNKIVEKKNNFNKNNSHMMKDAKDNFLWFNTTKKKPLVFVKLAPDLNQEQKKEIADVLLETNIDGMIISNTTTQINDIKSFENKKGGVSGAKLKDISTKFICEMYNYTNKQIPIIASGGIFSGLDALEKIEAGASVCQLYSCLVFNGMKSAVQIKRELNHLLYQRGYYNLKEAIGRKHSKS
Compound,z-score [1],z-score [2],z-score [3],composite z-score [4],z-score [5],z-score [6],z-score [7],z-score [8],z-score [9],composite z-score [10]
CO[C@H]1O[C@H](CO)[C@@H](OC(=O)Nc2ccc(Br)cc2)[C@H](OC(=O)c2cc3ccccc3[nH]2)[C@H]1OC(=O)c1cc2ccccc2[nH]1,-3.36,-0.98 (inactive),-2.32 (inactive),-1.2 (inactive),1.16 (inactive),-1.02 (inactive),1.21 (inactive),1.78 (inactive),-4.77,-0.0011
COc1ccc(C#Cc2ccc3c(c2)[C@]2(C(=O)N3)[C@H](c3ccccc3OCCO)N3[C@H](c4ccccc4)[C@H](c4ccccc4)OC(=O)[C@H]3[C@@H]2C(=O)O)cc1,1.86,1.75 (inactive),-3.05 (inactive),-24.8 (active),2.76 (inactive),3.13 (inactive),1.06 (inactive),0.047 (inactive),-6.75,0.284
O=C1OCCC/C=C\[C@H]2OC34C=CCN(Cc5ccccc5)C(=O)[C@H]3N(CCCCCCO)C(=O)[C@@H]4C12 (stereo not given in full),0.493,-0.908 (inactive),-0.549 (inactive),-0.0805 (inactive),-0.497 (inactive),0.692 (inactive),1.23 (inactive),1.58 (inactive),0.809,-0.15
O=C(O)[C@@]1(CCS(=O)(=O)c2ccccc2)COC(c2ccc(OCCCO)cc2)=N1,0.444,0.0291 (inactive),-0.21 (inactive),0.0614 (inactive),-0.347 (inactive),-0.197 (inactive),-0.43 (inactive),-0.216 (inactive),0.0149,0.0767
CN1C(=O)C2C=CC(C(O)c3cc(C(F)(F)F)cc(C(F)(F)F)c3)N(N3CCCCC3)C2C1=O (stereo not given),-0.55,1.36 (inactive),-0.136 (inactive),0.929 (inactive),0.049 (inactive),2.29 (inactive),-0.289 (inactive),-0.795 (inactive),0.493,-0.295
Cc1ccc(C(C)CC(O)C2C=CC3C(=O)N(C)C(=O)C3N2NC(=O)OC(C)(C)C)o1 (stereo not given),-0.427,-0.626 (inactive),-0.076 (inactive),-0.166 (inactive),0.434 (inactive),0.66 (inactive),-0.107 (inactive),-0.354 (inactive),0.0437,0.12
COCCOC(=O)N1C(=O)[C@@]2(c3cc(C#CC4=CCCCC4)ccc31)[C@H](C(=O)N1CCc3cc(OC)c(OC)cc3C1)[C@H]1C(=O)O[C@H](c3ccccc3)[C@H](c3ccccc3)N1[C@@H]2c1ccc(OCCO)cc1,0.149,1.18 (inactive),0.516 (inactive),-0.352 (inactive),3.64 (inactive),1.38 (inactive),0.14 (inactive),-0.316 (inactive),0.492,-0.139
O=C1c2ccccc2[C@](Cc2ccccc2I)(C(=O)NC2CC2)[C@H](c2ccc(CO)cc2)N1C1CCCCC1,-0.13,0.404 (inactive),0.516 (inactive),1.06 (inactive),0.304 (inactive),2.64 (inactive),-0.0781 (inactive),-0.585 (inactive),0.549,-0.0426
CCOC(=O)C[C@H]1[C@H](OC(=O)c2cc3ccccc3oc2=O)[C@@H](NC(=O)Cc2ccc(OC)cc2)c2cc(OCCCO)ccc2N1C(=O)c1ccccc1,-1.1,-2.06 (inactive),-0.218 (inactive),-2.42 (inactive),-0.329 (inactive),0.0296 (inactive),-0.682 (inactive),-0.784 (inactive),-1.22,0.0997
C=C(CCCC)/C(=C/C[C@@H](OC(C)=O)c1ccccc1OCCO)c1cnc2ccccc2c1,-1.25,-1.66 (inactive),-0.614 (inactive),-7.22 (inactive),0.191 (inactive),0.862 (inactive),-0.765 (inactive),-0.587 (inactive),-0.52,-0.198
COc1ccc(COC2OC[C@]3(C)[C@H]4C5=C(CN3C(=O)OC(C)(C)C)[C@H](C)C(CO)C(CO)C5CC[C@@H]24)cc1 (stereo not given in full),-0.987,0.455 (inactive),-2.38 (inactive),-0.124 (inactive),1.03 (inactive),0.903 (inactive),-0.806 (inactive),-1.6 (inactive),-1.19,-0.02
COc1cc(CO)cc(I)c1O[C@H]1C=C(C(=O)NCCO)C[C@@H](N(CCN2CCOCC2)C(=O)C2CCOC2)[C@@H]1O (stereo not given in full),1.66,-2.49 (inactive),0.85 (inactive),0.938 (inactive),0.355 (inactive),0.0222 (inactive),2.68 (inactive),1.5 (inactive),0.923,0.02
C=CCNC(=O)[C@H]1[C@@H]2C(=O)O[C@@H](c3ccccc3)[C@@H](c3ccccc3)N2[C@@H](c2ccc(OCCO)cc2)[C@]12C(=O)Nc1ccc(C#CC3=CCCCC3)cc12,0.735,2.06 (inactive),-1.21 (inactive),0.472 (inactive),0.269 (inactive),2.97 (inactive),0.0358 (inactive),-0.198 (inactive),-2.77,0.0435
CC(C)c1ccc(NN2C(C(O)C(c3ccccc3)c3ccccc3)C=CC3C(=O)N(c4ccccc4)C(=O)C32)cc1 (stereo not given),-1.49,-0.141 (inactive),-1.35 (inactive),0.704 (inactive),0.642 (inactive),1.17 (inactive),-1.39 (inactive),-1.47 (inactive),-0.912,-0.0525
Cc1ccc(C(C)CC(O)C2C=CC3C(=O)N(c4ccccc4)C(=O)C3N2Nc2ccc([N+](=O)[O-])cc2)o1 (stereo not given),0.836,0.124 (inactive),-0.171 (inactive),-0.071 (inactive),1.14 (inactive),0.315 (inactive),-0.975 (inactive),0.178 (inactive),0.263,0.152
[N-]=[N+]=NCc1ccccc1[C@H]1OC(c2ccc(OCCCO)cc2)=N[C@@]1(Cc1ccccc1)C(=O)NCc1ccccc1,0.294,-0.223 (inactive),-0.666 (inactive),-0.407 (inactive),0.702 (inactive),0.747 (inactive),0.431 (inactive),0.0009 (inactive),-0.34,0.58
COc1ccc(C(O)C2C=CC3C(=O)NC(=O)C3N2Nc2ccccn2)cc1 (stereo not given),-0.396,0.0843 (inactive),-0.285 (inactive),0.91 (inactive),0.366 (inactive),0.31 (inactive),-0.276 (inactive),-0.401 (inactive),-0.721,-0.893
C=CCOC(=O)[C@H]1[C@@H]2C(=O)O[C@@H](c3ccccc3)[C@@H](c3ccccc3)N2[C@@H](c2ccc(OCCOC(=O)[C@H]3C[C@H]4C(=O)N5CCC[C@H]5C(=O)N4[C@H]3c3ccc(O)cc3)cc2)[C@]12C(=O)Nc1ccccc12,0.697,1.66 (inactive),0.744 (inactive),-0.391 (inactive),3.67 (inactive),1.84 (inactive),-0.0749 (inactive),-0.13 (inactive),0.435,0.201
O=C1NC(=O)C2C1C=CC(C(O)Cc1ccccc1)N2Nc1ccc(Cl)cc1Cl (stereo not given),-0.985,-7.58 (inactive),-1.56 (inactive),-0.276 (inactive),0.53 (inactive),0.181 (inactive),-0.655 (inactive),-0.603 (inactive),-1.04,0.13
C=CCOC(=O)[C@H]1[C@@H]2C(=O)O[C@@H](c3ccccc3)[C@@H](c3ccccc3)N2[C@@H](c2ccc(OCCOC(=O)[C@H]3C[C@H]4C(=O)N[C@@H](CC(C)C)C(=O)N4[C@H]3c3ccc(O)cc3)cc2)[C@]12C(=O)Nc1ccc(I)cc12,-0.598,-0.838 (inactive),-0.491 (inactive),-1.72 (inactive),0.379 (inactive),0.919 (inactive),-0.267 (inactive),0.276 (inactive),-0.385,0.109
COc1ccc(C(O)C2C=CC3C(=O)N(C)C(=O)C3N2N2CCCCC2)c2ccccc12 (stereo not given),-1.2,-1.78 (inactive),-1.64 (inactive),0.238 (inactive),0.503 (inactive),0.806 (inactive),-0.413 (inactive),-0.68 (inactive),-1.71,-0.202
O=C1C2C=CC(C(O)c3ccc(F)cc3)N(Nc3ccccc3F)C2C(=O)N1c1ccccc1 (stereo not given),-0.395,-1.9 (inactive),-0.63 (inactive),0.306 (inactive),0.599 (inactive),0.0815 (inactive),-0.554 (inactive),-0.184 (inactive),-0.292,0.0029
